# Test results as given in PubChem BioAssay (NCI).
# This is part of a sample that, as a whole, favours compounds with a hit. Of some 83,000 tested, about 20% had one in any assay.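 Negative percent growth values reflect cell death: -40 means 40% of the cells present at the start died, and -100 means all died.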 Values without a mark were called inactive. Activity calls are given as the source filed them. How the source made its calls: active means growth percent below 10; inactive means the rest.
# What was measured:
# Assay in all cases: NCI-60 one-dose screen, 48 h (100 = growth as untreated, 0 = no growth, -100 = all killed)
# Conditions in all cases: 10 µM unless noted
# SK-MEL-2 melanoma = test system: SK-MEL-2 melanoma
# EKVX NSCLC = test system: EKVX NSCLC
# SN12C renal = test system: SN12C renal
# UO-31 renal = test system: UO-31 renal
# TK-10 renal = test system: TK-10 renal
# ACHN renal = test system: ACHN renal
# CAKI-1 renal = test system: CAKI-1 renal
# CCRF-CEM leukemia = test system: CCRF-CEM leukemia
# MOLT-4 leukemia = test system: MOLT-4 leukemia
# SR leukemia = test system: SR leukemia
# RPMI-8226 leukemia = test system: RPMI-8226 leukemia
# OVCAR-8 ovarian = test system: OVCAR-8 ovarian
# OVCAR-5 ovarian = test system: OVCAR-5 ovarian
# OVCAR-4 ovarian = test system: OVCAR-4 ovarian
# SK-OV-3 ovarian = test system: SK-OV-3 ovarian
# IGROV1 ovarian = test system: IGROV1 ovarian
# OVCAR-3 ovarian = test system: OVCAR-3 ovarian
# HS 578T breast = test system: HS 578T breast
# NCI/ADR-RES ovarian = test system: NCI/ADR-RES ovarian
Compound,growth (SK-MEL-2 melanoma),growth (EKVX NSCLC),growth (SN12C renal),growth (UO-31 renal),growth (TK-10 renal),growth (ACHN renal),growth (CAKI-1 renal),growth (CCRF-CEM leukemia),growth (MOLT-4 leukemia),growth (SR leukemia),growth (RPMI-8226 leukemia),growth (OVCAR-8 ovarian),growth (OVCAR-5 ovarian),growth (OVCAR-4 ovarian),growth (SK-OV-3 ovarian),growth (IGROV1 ovarian),growth (OVCAR-3 ovarian),growth (HS 578T breast),growth (NCI/ADR-RES ovarian)
COc1ccc2c(Nc3ccc(NS(C)(=O)=O)cc3)c3ccccc3nc2c1,-70.4% (active),6.78% (active),10.3%,-41.5% (active),9.37% (active),-3.55% (active),-22.6% (active),11%,2.19% (active),-11.6% (active),1.1% (active),8% (active),4.43% (active),11.8%,20.5%,3.52% (active),-22.3% (active),-17.1% (active),32.7%
C#CCNC(=O)[C@H](Cc1ccccc1)NC(=O)[C@]12CC[C@@H](C(=C)C)[C@@H]1[C@H]1CC[C@@H]3[C@@]4(C)Cc5c([nH]c6ccccc56)C(C)(C)[C@@H]4CC[C@@]3(C)[C@]1(C)CC2,95.5%,94%,93.6%,90.3%,90.4%,94.8%,86.8%,91.6%,93.7%,88.5%,82.9%,96.5%,95.8%,108%,95.4%,110%,96.5%,113%,97.2%
CC(=O)OCCCCCNc1ccccc1,102%,104%,103%,88.1%,107%,101%,95.7%,103%,91.3%,88.4%,111%,108%,97.5%,92.8%,109%,118%,105%,107%,102%
Cc1nn(-c2ccccc2)c(N2CCOCC2)c1/C=N/N=c1\sc2ccccc2n1C,105%,82.2%,81.7%,65.2%,129%,82.4%,67.3%,67.3%,58.6%,36.7%,52.9%,93.9%,82%,98.6%,76.9%,89.5%,104%,91.2%,94.9%
C[C@H]1[C@H](C)CC[C@]2(CO)CC[C@]3(C)C(=CC[C@@H]4[C@@]5(C)CCCNC(C)(C)[C@@H]5CC[C@]43C)[C@H]12,13.1%,19.4%,-1.54% (active),12.5%,23%,-66.3% (active),16.4%,-34.7% (active),-45.6% (active),-49.9% (active),-39.7% (active),9.93% (active),28.4%,18.5%,69.6%,-57.9% (active),6.84% (active),10.5%,17.6%
CN(C)C(C(N)=O)c1ccc(Cl)cc1 (stereo not given),102%,97.8%,103%,94.2%,92.2%,95.2%,93.4%,115%,95.5%,98.5%,107%,101%,95.9%,102%,98.5%,103%,112%,103%,106%
CSc1nc(O)c(-c2ccccc2)c(=O)[nH]1,103%,94.6%,96.9%,92%,97%,93.3%,93.6%,102%,97%,96%,102%,101%,97.5%,108%,,104%,120%,110%,106%
NC(=S)N/N=C/c1ccc(OC(=O)COc2cc(Cl)c(Cl)cc2Cl)cn1,59.1%,106%,43.9%,22.1%,92.5%,18.4%,36.4%,40.7%,31.3%,1.38% (active),76.4%,26.1%,115%,,99.5%,63.8%,59.2%,114%,26.9%
COc1cc2nc(-c3ccc(C(F)(F)F)cc3)cc(OCCCN3CCCCC3)c2cc1OC,61.4%,69.4%,45.7%,30.5%,105%,38.2%,0.476% (active),42.4%,35.8%,8.2% (active),24.8%,52.4%,57.7%,,77.8%,31.8%,60.1%,59.1%,49.7%
O=C(Nc1cccc(Cl)c1)c1cc(Cl)ccc1O,-17.7% (active),7.96% (active),-0.418% (active),7.54% (active),13.4%,-0.748% (active),-7.81% (active),12.9%,4.18% (active),12.3%,-20.9% (active),9.51% (active),12.3%,27.4%,,17.5%,13.5%,-7.76% (active),2.78% (active)
CC(O)(CO)c1ccccc1 (stereo not given),106%,96.3%,98.8%,91%,110%,95.2%,104%,113%,110%,112%,113%,100%,94.9%,,106%,97.2%,112%,100%,103%
COc1ccc(/C(=C\c2ccccc2)C(=O)O)cc1OC,98.3%,101%,98.4%,88.9%,104%,94.8%,97.4%,117%,108%,108%,102%,105%,87.5%,103%,105%,96%,104%,97%,93.8%
COC(=O)C(c1ccccc1)C(CC(=O)c1ccccc1)c1ccccc1 (stereo not given),85.5%,58.3%,102%,75%,92.4%,86.6%,74.8%,84.7%,71%,87.5%,71.1%,102%,93.3%,,31.8%,83.3%,81.3%,102%,83.5%
CCCCCCOc1ccc(C(=N)N(CCCC)CCCC)c2ccccc12,-85.6% (active),-75.4% (active),-86.5% (active),-93.9% (active),-92.4% (active),-92% (active),-83.7% (active),-12.8% (active),-38.4% (active),-46.9% (active),-41.2% (active),-74.6% (active),-93.8% (active),-96.4% (active),-96.4% (active),,-94.2% (active),-13.9% (active),-95.3% (active)
N#Cc1cc(-c2nc3ccccc3s2)c(=O)n(NS(=O)(=O)c2ccc(Cl)cc2)c1N,102%,100%,97.8%,70.4%,139%,95.5%,80.5%,107%,107%,110%,100%,110%,102%,103%,,95.5%,107%,99.7%,
COc1ccc(NC(=O)c2sc3nc(C)c(C(=O)c4ccc(OC)cc4)cc3c2N)cc1,23%,68.5%,63.8%,45.5%,55%,82.8%,42.6%,36%,27.5%,7.62% (active),41.3%,62.1%,72.6%,,42.7%,50.2%,25%,40.4%,48.9%
C=C1C(=O)O[C@H]2[C@H]1CC/C(COC(=O)NCCc1c[nH]c3ccc(Cl)cc13)=C\CC[C@@]1(C)O[C@@H]21,-3.3% (active),-85.8% (active),-70.1% (active),-99.7% (active),-97.2% (active),-100% (active),-100% (active),-18.3% (active),-6.88% (active),-4.62% (active),-31.9% (active),-43.6% (active),-11.3% (active),,96.4%,-83.9% (active),-96.4% (active),22.8%,33.9%
O=C(CN1CCOCC1)Nc1ccc2ncnc(Nc3ccc(Oc4cccc(F)c4)c(Cl)c3)c2c1,93.6%,29.8%,48.9%,31.6%,39.5%,24.1%,38.3%,82.3%,64.8%,84.1%,55.7%,68.6%,68.7%,,13.9%,19.9%,55.6%,86.6%,
CCCCCCCCCCCC(=O)C(CCCCCCCCCC)C(=O)Nc1ccccc1 (stereo not given),98.8%,108%,98.1%,86.1%,95.1%,100%,97%,103%,89.3%,99.7%,99.2%,103%,101%,102%,,89.2%,112%,96.8%,102%
O=C1CCCN1c1cccc2cccnc12,104%,91.5%,102%,81.2%,88.5%,102%,91.9%,107%,102%,101%,102%,103%,109%,110%,,107%,110%,97.3%,99.3%
CNC(=O)NCC1OC(n2cnc3c(NC(=O)Nc4ccccc4)ncnc32)C(O[Si](C)(C)C(C)(C)C)C1O[Si](C)(C)C(C)(C)C (stereo not given),56.7%,23.4%,-79.3% (active),48.3%,34.2%,20.5%,59.5%,42.6%,24.1%,-22.1% (active),20.2%,32.9%,69.2%,,77.5%,52.5%,-28.7% (active),61%,31%
COc1ccc(/C(C)=N/NC(=O)CSc2nc3ccccc3c(=O)n2Cc2ccc(S(N)(=O)=O)cc2)c(OC)c1,115%,89.9%,100%,80%,108%,105%,89.9%,104%,97.9%,95.6%,116%,100%,99%,101%,,104%,111%,102%,100%
O=C1Nc2c(ccc(Cl)c2Cl)/C1=C/c1ccc(F)cc1,5.62% (active),60.2%,98.3%,71.9%,109%,85.9%,38%,93.5%,76%,73.9%,96.5%,97.9%,84.4%,73.8%,89.7%,42.8%,83.5%,73.8%,94%
